Among the data in the supplement of paper PMC10681739 are TF binding intensity values, retold here.

This experiment addresses T1, ETS1 (UniProt P14921).
T1 sequence: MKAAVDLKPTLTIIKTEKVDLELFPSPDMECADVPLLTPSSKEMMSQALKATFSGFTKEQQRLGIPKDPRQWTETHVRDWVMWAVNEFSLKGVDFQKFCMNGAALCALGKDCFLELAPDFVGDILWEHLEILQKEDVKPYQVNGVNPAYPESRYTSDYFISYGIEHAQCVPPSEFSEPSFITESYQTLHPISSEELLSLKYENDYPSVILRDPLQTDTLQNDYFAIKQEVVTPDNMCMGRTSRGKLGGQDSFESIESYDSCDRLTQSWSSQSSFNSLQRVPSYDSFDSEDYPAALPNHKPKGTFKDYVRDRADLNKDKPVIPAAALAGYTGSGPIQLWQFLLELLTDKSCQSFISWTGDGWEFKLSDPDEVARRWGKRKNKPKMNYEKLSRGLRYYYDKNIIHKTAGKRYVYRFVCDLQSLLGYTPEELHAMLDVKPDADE
Put plainly: TF binding intensity (PBM fluorescence), negative control probe (arbitrary fluorescence units); higher = stronger binding. Here is the method: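 gcPBM negative-control 36-bp genomic probes lacking TF binding sites. Each was incubated with recombinant human ETS1 or RUNX1 alone and detected by antibody fluorescence. Values are medians over replicate spots (4 spots for the ETS1-RUNX1 arrays, 3 for the ETS1-ETS1 array). The probes sit in constant array flanks that are not printed.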
The sequence “AGCTTTCCAAGTTTTTGTGGGCAACATCAACTGTTC (protein concentration 1 nM)” showed a TF binding intensity of 486.

Regarding “ATAAGCCAATTTTTTTTACATTTATGAAATGAGAGA (protein concentration 10 nM)”, the TF binding intensity was found to be 105. For “CCTTGCCAATGTTTGTGTGGAGAGCACACGGGTGCT (protein concentration 10 nM)”, the TF binding intensity came to 116. Regarding “AAAACTAAAAGTAGAACCACCATATGATCCAGTAAT (protein concentration 1 nM)”, the TF binding intensity was 504. Take “GCCCATCATTGGAGTCCCTTGGGGGTATCTGGAGCA (protein concentration 10 nM)”: the TF binding intensity was 161. For “CTTTCTAAAGAGAAAAGCTCCTTTGTACCACGTGTC (protein concentration 10 nM)”, the TF binding intensity came to 103. For “GCAGTGAGCTGAGATCACACCATTGCACTCCAGCCT (protein concentration 10 nM)”, the TF binding intensity was determined as 135. With “CTATAGTATGTCAAAACCACAAAGACAATGTGCAGC (protein concentration 1 nM)”, the TF binding intensity amounted to 466. The value for “GTTGGGCCCCCTGGGCCTTGTTCTCGGGATCCAGGG (protein concentration 10 nM)” was 111; that for “CCGGCTGTCTCCTGCACCCAGGTAAGCAGCGGCGCT (protein concentration 10 nM)” was 108. “ACTGATCATCTGAAATGTGGCTAGTGTGAAAATGAA (protein concentration 1 nM)” returned a TF binding intensity of 532.

“CCCTTCGCCATTGCAGCCATGCCACCCCTCCTTCTC (protein concentration 10 nM)”: the TF binding intensity was found to be 149. “GCTGGGAGACAGAGCCAGACACTGTCTCAAAAAAAA (protein concentration 10 nM)” yielded a TF binding intensity of 110.

In turn, “CCTATTAAATTCAGATTTGCAGTTTGTTTTTTATCA (protein concentration 10 nM)” showed a TF binding intensity of 117. Regarding “CCCCTCCAGACTCCCCTGACCCAGGGTGGAGGACAT (protein concentration 10 nM)”, the TF binding intensity came out at 161. The value for “AGAAAGGCATGTCTCCAGGCTCTAAAGAGGCAAAGG (protein concentration 10 nM)” was 117; that for “CGCCAGGGGGAGCAACAGAAATCCACACCAGGGAAG (protein concentration 10 nM)” was 173. As for “TGCCAGGGTGTAATTTTTCCCACTTTCACCTCCTTC (protein concentration 10 nM)”, the TF binding intensity came to 128. Regarding “ATTTCTTGAGAAATCTGTGGTTATTATTTAACTCTT (protein concentration 1 nM)”, the TF binding intensity is 461. The value for “CCCTGAGGTCTATCTTGCTGCAAATTGAATGCCTGC (protein concentration 10 nM)” was 120; that for “AAATTTATCTGAGTCCAAAATCTCTCCCTTCAACCT (protein concentration 10 nM)” was 119; that for “GGCTGGTAGAAATACTGCGGCTAATAAAGGCGTGGA (protein concentration 1 nM)” was 425. Regarding “GAGGGTCCCGGCTCTGCCGCAGGCGGGCGGGGCAGA (protein concentration 1 nM)”, the TF binding intensity was determined as 339. “AAGCCTGGAGTTGGGGTGGTGGGGTGAGAATCAGCC (protein concentration 10 nM)” showed a TF binding intensity of 170.

The sequence “TTGAAATGCATTCTCTGTGGGCATATGAAGTAGATT (protein concentration 1 nM)” registered a TF binding intensity of 410. Consider “ATTTGGGTTCCAGCCCGCTAGCCTGCCTTTTCTCAT (protein concentration 10 nM)”, for which the TF binding intensity was found to be 92.9. Turning to “TTGTGTTCTTATCAAATTATTAAGATTTTAGGTGAG (protein concentration 10 nM)”, the TF binding intensity turned out to be 133. In turn, “AATAAAGGTGAGGCAGTCCAGAGTATTTCAAAACGG (protein concentration 10 nM)” came in with a TF binding intensity of 116.

On to “CCGGGCCGCTGCGGGCTCCCCAGCTCCCCACAGATC (protein concentration 10 nM)”, for which the TF binding intensity turned out to be 147. For “AGCAGATCATTTGAGCCTGGGAGGCGCACATGGCAG (protein concentration 10 nM)”, the TF binding intensity came to 116. The value for “CCACCGAGTGTTCTCGTTGCTCCACCGTAGCATCAG (protein concentration 10 nM)” was 124; that for “GGCTGAGGTGTCTGTGTTGGCAGCAGGAGCCTCTCT (protein concentration 10 nM)” was 128; that for “CTGTTGTTTGACTTTAGTCATCTCCTACTTTTATAG (protein concentration 10 nM)” was 137. Regarding “TTTTTCTTTTAATTTTTCTTTTTTATTCTATTTTTT (protein concentration 10 nM)”, the TF binding intensity is 117. The value for “CCCAATCTGTAACAACCCACATCTGTTCCTTATTTG (protein concentration 1 nM)” was 466; that for “CGTTCGTTCGACAGCTCTTGTGGTAAACAGCGTCAA (protein concentration 10 nM)” was 132. “CAGGAGAAATATGAGATTAAGAACACATGATGTTAA (protein concentration 10 nM)” gave a TF binding intensity of 123.

For the sequence “ACGAAAGTAAACAGTACTAGGTGCAGGGGCTTTAAT (protein concentration 10 nM)”, the TF binding intensity came out at 117. Take “TCCAGAAGCAGAGGCTGAGAGAGGGATTCTTGTGCC (protein concentration 10 nM)”: the TF binding intensity is 112.

In the case of “CTTGGTGTGTCTGAAGAAAGATCAGAAGGCTGGCAT (protein concentration 10 nM)”, the TF binding intensity amounted to 123.
